GIRK2 activator: Activates human GIRK2-containing potassium channels; activation (% efficacy), % for hits at 37.5 µM; 34,000 tested, under 10 active; P48051; HEK293 GIRK2/NPY4 cells, thallium flux fluorescence;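 active = primary screen hit, no activity in plain HEK293 cells, and in GIRK2-only cells above 5% efficacy rising with concentration; inactive = the rest, including fluorescent compounds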;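 note: efficacy is normalized control-subtracted fluorescence 15 s after thallium addition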
Target sequence (P48051 whole entry, looked up): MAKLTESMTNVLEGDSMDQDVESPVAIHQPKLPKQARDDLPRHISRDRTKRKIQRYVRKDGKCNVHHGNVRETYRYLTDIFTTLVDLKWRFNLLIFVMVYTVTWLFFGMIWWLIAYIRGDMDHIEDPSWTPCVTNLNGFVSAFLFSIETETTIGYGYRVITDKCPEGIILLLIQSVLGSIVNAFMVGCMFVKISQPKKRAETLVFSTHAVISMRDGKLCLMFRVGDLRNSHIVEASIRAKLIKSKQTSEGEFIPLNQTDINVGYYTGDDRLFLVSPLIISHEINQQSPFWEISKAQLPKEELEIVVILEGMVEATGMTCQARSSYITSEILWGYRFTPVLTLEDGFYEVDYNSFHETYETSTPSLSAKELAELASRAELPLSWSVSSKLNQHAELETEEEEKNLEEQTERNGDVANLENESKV
AMPAR-TARP mod: modulates AMPAR-stargazin complexes. 40,000 compounds, 3.5% hits. O88602+P19491. calls only at 30 µM. HEK293 GluA2+stargazin, membrane potential dye (FDSS), glutamate EC50; hits were called plate by plate, in both directions. AID 1259245;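 active = any of four per-well response measures lying three or more SD from its plate-wide compound average, in either direction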
Each line names hits and unclear results; the compound was inactive in the other large screens; ! = a repeat was not active. The full list was thinned out, with hits kept by preference.

O=C(NCc1ccsc1)C1CCCCC1	AMPAR-TARP mod active
COc1cc(OC)cc(-c2nnc(NC(=O)c3ccn(C)n3)o2)c1	none
C=CCN1CC(c2nc3ccccc3n2Cc2c(C)c(C)cc(C)c2C)CC1=O (centres undefined)	AMPAR-TARP mod active (no result: GIRK2 activator)
COc1cccc(-c2cc3ccc(OC(C)=O)cc3oc2=O)c1	none
CC(=O)Cn1c(=O)c2c(nc3n(C4CCCCC4)c(C)cn23)n(C)c1=O	none (no result: GIRK2 activator)
Cc1ccc(NCCNC(=O)c2ccccc2C(F)(F)F)nn1	none
Cc1ccc(S(=O)(=O)c2nc(-c3ccccc3C)oc2N2CCC(C(N)=O)CC2)cc1	none
Cc1ccc(OCC(=O)Nc2ccc3c(c2)N(CCC(C)C)C(=O)C(C)(C)CO3)cc1	AMPAR-TARP mod active (no result: GIRK2 activator)
Cc1ccc2nc(N(CCN3CCOCC3)C(=O)c3ccc([N+](=O)[O-])o3)sc2c1	AMPAR-TARP mod active (no result: GIRK2 activator)
O=C(CSc1nc(=O)n(CC2CCCO2)c2c1CCC2)NC1CCCC1 (centres undefined)	none
O=C(CSc1nc(-c2ccco2)cc(C(F)(F)F)n1)N1CCCCCC1	AMPAR-TARP mod active (no result: GIRK2 activator)
O=C(c1cc2ccccc2oc1=O)N1CCN(Cc2nc(-c3cccs3)cs2)CC1	none
Cc1ccnc(SCCn2c(N3CCOCC3)nc3c2c(=O)n(C)c(=O)n3C)n1	AMPAR-TARP mod active (no result: GIRK2 activator)
O=C(NCC(c1cccs1)N1CCOCC1)C1CCCCC1 (centres undefined)	AMPAR-TARP mod active
Cc1ccc(CN2C(=O)NC3(CCN(C(=O)Nc4ccc(Cl)cc4)CC3)C2=O)cc1	none (no result: AMPAR-TARP mod)
COc1cc(NC(=O)Cn2nc3ccc(SCc4ccc(Cl)cc4)nn3c2=O)cc(OC)c1	none
O=C(Nc1nc(-c2ccc3c(c2)OCCO3)cs1)C1CCN(S(=O)(=O)c2cccs2)CC1	none (no result: GIRK2 activator)
Cc1ccc(Cl)c2sc(N(CCCn3ccnc3)C(=O)c3cccs3)nc12	AMPAR-TARP mod active
O=S(=O)(Nc1cccc(C(F)(F)F)c1)c1c(Cl)cccc1Cl	AMPAR-TARP mod active
COc1cc(OC)cc(C(=O)Oc2c(S(=O)(=O)c3ccc(C)cc3)c(C)nn2C(C)(C)C)c1	AMPAR-TARP mod active (no result: GIRK2 activator)
COCCNc1oc2c(c1-c1cccc([N+](=O)[O-])c1)c(=O)oc1c(C)cccc12	none
Cc1sc(NC(=O)c2ccc(S(=O)(=O)C(C)C)cc2)c(C#N)c1C	none
CC(C)CCN1C(=O)C(C)(C)COc2ccc(NC(=O)COc3ccc(F)cc3)cc21	AMPAR-TARP mod active (no result: GIRK2 activator)
CCc1cc(S(=O)(=O)N2CCN=C2c2ccccc2)ccc1OC	AMPAR-TARP mod active
Cc1onc(-c2ccccc2Cl)c1C(=O)NCC1CCN(Cc2cccs2)CC1	none (no result: AMPAR-TARP mod)
Cc1ccc(NC(=O)c2ccc(=O)n(Cc3cccc([N+](=O)[O-])c3)c2)cc1C	none
COc1ccc2nc(N3CC(C(=O)NCCc4cccs4)C3)sc2c1	none
Cc1ccc(N2CC(c3nc4ccccc4n3Cc3ccccc3C)CC2=O)cc1 (centres undefined)	none (no result: GIRK2 activator)
CCCCN1CC(c2nc3ccccc3n2Cc2cccc(C)c2)CC1=O (centres undefined)	none (no result: GIRK2 activator)
COc1ccccc1CNC(=O)c1ccc(N2CCCCS2(=O)=O)cc1	none
Cc1nnsc1C(=O)N1CCC(CNC(=O)c2cccc(Cl)c2)CC1	none
Cc1nc2ccccn2c1C(=O)N(Cc1cccn1C)C1CC1	none (no result: AMPAR-TARP mod)
CSc1ncccc1C(=O)Nc1ccc2c(c1)N(C(=O)C1CC1)CC2	none
COc1ccc(NC(=O)Cn2nc(SC)c(S(=O)(=O)c3ccccc3)c2N)c(OC)c1	AMPAR-TARP mod active (no result: GIRK2 activator)
NS(=O)(=O)c1ccc(NC(=O)CN2C(=O)c3ccccc3S2(=O)=O)cc1	AMPAR-TARP mod active
CCCCC(=O)Nc1cc(-c2cn3nc(OC)ccc3n2)ccc1C	none (no result: AMPAR-TARP mod)
Cc1cc(=O)oc2cc(OCC(=O)c3ccc(Cl)c(Cl)c3)ccc12	none (no result: GIRK2 activator)
O=C(c1ccc([N+](=O)[O-])cc1)N(Cc1ccncc1)c1nc2c(F)cccc2s1	none
COc1ccc(S(=O)(=O)Nc2nc(CCC(=O)Nc3nnc(C)s3)cs2)cc1	AMPAR-TARP mod active
O=S(=O)(Nc1ccc2c(c1)N(S(=O)(=O)c1ccccc1)CCC2)c1ccc(F)cc1	none (no result: GIRK2 activator)
CC(C)(C)c1ccc(OC(=O)N2CCOCC2)cc1	none (no result: GIRK2 activator)
CCOc1ccccc1C(=O)NC1CC(=O)N(c2ccc(C)c(C)c2)C1 (centres undefined)	AMPAR-TARP mod active (no result: GIRK2 activator)
Cc1cc(C)c(C(=O)NCCc2ccccc2)c(C)c1	AMPAR-TARP mod active!
COc1ccc(CC(=O)N2CCN(c3nccn3C)CC2)cc1OC	none
COc1ccccc1N1CCN(CCNS(=O)(=O)c2ccc(F)c(C)c2)CC1	none (no result: GIRK2 activator)
CCn1nccc1C(=O)Nc1nnc(-c2ccc(OC)cc2OC)o1	AMPAR-TARP mod active
COc1cccc(C(CNS(=O)(=O)c2cc(OC)ccc2OC)N2CCOCC2)c1 (centres undefined)	none
CCS(=O)(=O)c1ccccc1C(=O)Nc1ccc2ncsc2c1	none
CN1CCN(C(=O)C(=O)Nc2c3c(nn2-c2cccc(Cl)c2)CSC3)CC1	none
COCc1c(C(=O)NC2CCCC2)nnn1-c1ccc(C)cc1	AMPAR-TARP mod active
CCOc1cn(-c2ccc(F)cc2)nc1C(=O)NCCOC	none
Cn1c(=O)c2c(SCCN3CCCC3)ccnc2n(C)c1=O	AMPAR-TARP mod active
CC(C)S(=O)(=O)c1ccc(C(=O)Nc2nc(-c3ccc(Cl)s3)cs2)cc1	none (no result: GIRK2 activator)
COc1cc(OC)cc(C(=O)Oc2c(S(=O)(=O)c3ccccc3)c(C)nn2C(C)(C)C)c1	none (no result: GIRK2 activator)
CCOc1ccc(C(=O)N2CCN(c3nccn3-c3ccc(C)cc3)CC2)cc1OCC	none
O=C(Cc1ccc(F)cc1)Nc1cc(-c2cccs2)nn1CCO	none
COc1ccccc1-n1c(C)c(C)n2c3c(=O)n(CCc4ccccc4)c(=O)n(C)c3nc12	none (no result: GIRK2 activator)
COc1ccc(OC)c(-c2ccc(=O)n(Cc3ccc(Cl)cc3Cl)n2)c1	none
CCc1nc(-n2nc(C)cc2N)c2c3c(sc2n1)CCC3	AMPAR-TARP mod active
Cc1ccc(CNC(=O)/C(C#N)=C2\N=C(NC(=O)c3cccnc3)c3ccccc32)cc1	none
Cc1cnc2c(c1SCC(=O)N1CCCCC1)c(=O)n(C)c(=O)n2C	none
COc1ccc2sc(N(CCN3CCOCC3)C(=O)CSc3ccc(C)cc3)nc2c1	none
O=C(C1CC1)N1CCc2ccc(NS(=O)(=O)c3ccc(Cl)s3)cc21	AMPAR-TARP mod active
Cn1nnc2c(=O)n(CC(=O)NCC3CCCO3)cnc21 (centres undefined)	none
COc1ccc(-c2ccc(=O)n(CCCNC(=O)c3cccs3)n2)cc1	none
COc1cccc(C(CNC(=O)Cc2cccc3ccccc23)N2CCOCC2)c1 (centres undefined)	none (no result: GIRK2 activator)
COc1ccc(OC)c(S(=O)(=O)Nc2ccc(-c3cn4ccccc4n3)cc2)c1	none (no result: GIRK2 activator)
CCc1ccc(NCc2cc3ccc(OC)cc3n(CC(=O)Nc3ccc(OC)cc3)c2=O)cc1	AMPAR-TARP mod active
CCOc1ccc(-c2nc(Cn3nnc(C(=O)Nc4ccc(F)c(F)c4)c3C)c(C)o2)cc1	none
Cc1nn(C)cc1CNC(=O)c1cccc(C(F)(F)F)c1	none
COc1ccc(SCCC(=O)Nc2ccc3c(c2)C(=O)NC3=O)cc1	AMPAR-TARP mod active
Cn1nc(C2CCCN(C(=O)c3ccco3)C2)n(-c2ccccc2)c1=O (centres undefined)	none
Nc1ccc2c3c(cccc13)C(=O)N(c1ccccc1)C2=O	AMPAR-TARP mod active (no result: GIRK2 activator)
O=S(=O)(Oc1c(Cl)cc(Cl)c2cccnc12)N1CCCCC1	AMPAR-TARP mod active (no result: GIRK2 activator)

Compound activity from PubChem BioAssay.
